Assay results: PubChem BioAssay (Tox21)
Unmarked numbers belong to inactive results. The call rests on the fitted dose curve.

The compounds below were run against Muscarinic acetylcholine receptor M1 (Homo sapiens) (UniProt P11229) (assay: Cholinergic receptor muscarinic 1 (CHRM1) small molecule agonists, cell-based qHTS assay (AID 1963589; further: nearly all actives have a fitted effect of over 35% in size)). Conditions: CHRM1-CHO cells, agonist mode, calcium flux fluorescence; series mostly up to 76.8 µM; activation: at the top concentration.
Description: National Center for Advancing Translational Sciences [NCATS]
Division of Preclinical Innovation [DPI]
U.S. Environmental Protection Agency [EPA]
National Institutes of Environmental Health Sciences [NIEHS]
National Toxicology Program [NTP]
U.S. Food and Drug Administration [FDA]
The CHRM1 is a muscarinic receptor. This receptor plays a crucial role in learning and memory processes and has long been identified as a promising therapeutic target for the improvement of cognitive decline in Alzheimer's disease (AD). The CHRM1-CHO cell line stably expressing human muscarinic acetylcholine receptor M1 (CHRM1) can be used for screening agonists and antagonists of interactions between CHRM1 and its ligands. The CHRM1-CHO Calcium Flux Assay is a homogeneous fluorescence-based assay for detecting the intracellular calcium level using FDSS kinetic plate reader system.
CHRM1-CHO cells were dispensed at 1000 cells/3uL/well in 1536-well black-clear bottom plates using a Multidrop Dispenser. After the assay plates were incubated at a 37 C/5% CO2 incubator for 18 h, 3 uL of Dye Loading Buffer was transferred to the assay plate by a Flying Reagent Dispenser. The assay plates were incubated at 37 C for 1h. For agonist mode, 23 nL of compounds dissolved in DMSO, positive controls or DMSO only was transferred to the assay plate by a pin tool. […] Each test compound was measured at 15 concentrations in three independent runs.
On the % scale 0 is the no-effect control and ±100 the full control effect.

Chain of Muscarinic acetylcholine receptor M1 (Homo sapiens) (P11229 whole entry, looked up): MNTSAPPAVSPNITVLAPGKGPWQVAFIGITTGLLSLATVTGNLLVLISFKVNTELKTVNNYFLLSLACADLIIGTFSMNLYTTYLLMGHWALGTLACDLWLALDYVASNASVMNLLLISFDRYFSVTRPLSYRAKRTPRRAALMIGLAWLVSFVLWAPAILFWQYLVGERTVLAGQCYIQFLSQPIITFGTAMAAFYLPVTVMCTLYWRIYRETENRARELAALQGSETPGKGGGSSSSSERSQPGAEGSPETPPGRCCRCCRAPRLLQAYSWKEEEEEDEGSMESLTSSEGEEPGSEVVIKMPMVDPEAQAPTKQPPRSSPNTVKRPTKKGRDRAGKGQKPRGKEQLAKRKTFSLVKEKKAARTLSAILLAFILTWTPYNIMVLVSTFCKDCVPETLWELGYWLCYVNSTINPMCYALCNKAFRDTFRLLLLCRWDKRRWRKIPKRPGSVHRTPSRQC

| SMILES | activation |
| --- | --- |
| CC(C)(C)c1cc(CCC(=O)OCCSCCOC(=O)CCc2cc(C(C)(C)C)c(O)c(C(C)(C)C)c2)cc(C(C)(C)C)c1O | -0.934% [at 35.3 µM] |
| COc1cc2c(N3CCN(C(=O)Nc4ccc(OC(C)C)cc4)CC3)ncnc2cc1OCCCN1CCCCC1 | -0.15% [at 35.3 µM] |
| C=C(C)C(=O)OCCN(C)C | -0.119% |
| CCOc1cc(OCC)c(C(C)=O)cc1OCC | -0.444% |
| ICCc1ccccc1 | 16.4% |
| CN(C)CCN1CCOCC1 | 0.0652% |
| CC(=O)[C@H]1CC[C@H]2[C@@H]3C[C@H](C)C4=CC(=O)CC[C@]4(C)[C@H]3[C@@H](O)C[C@]12C | 1.64% [at 35.3 µM] |
| O=[N+]([O-])c1cc(Cl)c(Cl)c(Cl)c1Cl | -0.557% |
| CCCCCCCCCCCCCc1ccccc1 | 0.221% [at 35.3 µM] |
| CCCCN1CCCC1C(=O)Nc1c(C)cc(C)cc1C (stereo not given) | 1.88% [at 35.3 µM] |
| CCOc1ccccc1O | 0.547% |
| Nc1nc(Cl)nc2c1ncn2[C@@H]1O[C@H](CO)[C@@H](O)[C@@H]1F | -0.0007% [at 35.3 µM] |
| CCN(CC)C(=O)N1CCN(C)CC1 | -0.082% [at 35.3 µM] |
| CCCCCCCCCCCCCCCCCC#N | 0.189% |
| CC1(N)CCC(C(C)(C)N)CC1 (stereo not given) | -1.25% |
| Cc1cc(S(=O)(=O)O)ccc1N=Nc1c(O)ccc2ccccc12 | 1.09% |
| COCCCN1CCC(NC(=O)c2cc(Cl)c(N)c3c2OCC3)CC1 | 0.0092% [at 35.3 µM] |
| O=C(O)CCN(C1(C(=O)NO)CCCC1)S(=O)(=O)c1ccc(Oc2ccc(F)cc2)cc1 | -0.791% |
| COc1ccc2nc(SCc3ncc(C)c(OC)c3C)[nH]c2c1 | -0.723% [at 35.3 µM] |
| OC1(c2ccc(Cl)c(C(F)(F)F)c2)CCN(CCCC(c2ccc(F)cc2)c2ccc(F)cc2)CC1 | 1.8% [at 35.3 µM] |

| SMILES | activation |
| --- | --- |
| O=c1[nH]cnc2ccccc12 | 0.449% |
| CO/N=C(\C(=O)O)c1csc(NC(=O)CCl)n1 | 0.104% [at 35.3 µM] |
| CC[C@@]1(O)C(=O)OCc2c1cc1n(c2=O)Cc2c-1nc1ccccc1c2/C=N/OC(C)(C)C | -0.165% [at 35.3 µM] |
| OCCN(CCO)c1cccc(Cl)c1 | -0.257% |
| Clc1cccnc1 | 0.0295% |
| COc1ccccc1N1CCN(CCCNc2cc(=O)n(C)c(=O)n2C)CC1 | -0.437% [at 35.3 µM] |
| CCNS(=O)(=O)c1ccc(C)cc1 | -0.899% |
| O=C(C1CCCCC1)N1CC(=O)N2CCCc3ccccc3C2C1 (stereo not given) | 0.0488% [at 35.3 µM] |
| CCN(CC)c1ccc(C(=C2C=CC(=[N+](CC)CC)C=C2)c2ccc(S(=O)(=O)O)cc2S(=O)(=O)[O-])cc1 | 0.718% |
| O=C1OC(=O)c2cccc3cccc1c23 | -0.342% |
| O=C(O)c1ccccc1NCCc1ccccc1 | -0.11% [at 35.3 µM] |
| CN1CC(=O)NC1=N | 0.586% [at 35.3 µM] |
| CC(C)(C)NCC(O)COc1cccc2c1CCC(=O)N2 (stereo not given) | -0.231% [at 35.3 µM] |
| Cc1c(C2(c3cc(Br)c(O)c(Br)c3C)OS(=O)(=O)c3ccccc32)cc(Br)c(O)c1Br | -0.206% |
| N=C(N)c1ccc(OCCCOc2ccc(C(=N)N)cc2)cc1 | -0.261% [at 35.3 µM] |
| CCCCCCCCCC=O | -1.33% |
| CCOc1ccc2ccccc2c1C(=O)N[C@@H]1C(=O)N2[C@@H]1SC(C)(C)[C@@H]2C(=O)O | 0.0151% [at 35.3 µM] |
| CC(C)C[C@@H](N)C(=O)O | 10.1% [at 15.8 µM] |
| CCC(C)(C)C(=O)O | 8.79% |
| O=C(c1ccccc1)c1cccc(O)c1 | 0.0309% |
